Results on 33 compounds are retold here after PubChem BioAssay (Tox21).

The structures appear in SMILES notation. Results filed as inconclusive are left out. Activity calls are given as the source filed them. Calls follow the shape of the dose curve; as a rule, active = well fitted curve in the direction sought with a large enough effect in the repeat runs; inconclusive = weak or mixed curves; inactive = no such curve, though single readings can be large; an effect the other way counts as inactive or inconclusive.
% is scaled to controls: 0 for no effect and ±100 for the full control effect.

The first test in a line: qHTS assay to identify small molecule antagonists of the retinoid acid receptor (RAR) signaling pathway - cell viability counter screen (AID 1159551). Also: nearly all actives have a fitted effect of over 35% in size. As to conditions: C3RL4 cells viability, ATP luminescence (CellTiter-Glo), 6 h; series mostly up to 92.4 µM; activity change, negative = cytotoxicity: at the top concentration. The essentials: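 C3RL4 cells were seeded overnight at 37 C, then treated with compounds plus 1 uM (final) retinol for 6 h at 37 C. Viability was read as ATP by CellTiter-Glo luminescence after 30 min at room temperature.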
For orientation: qHTS replaces the single test concentration by a dilution series.
`CC(C)S`: the “activity change, negative = cytotoxicity” value was -0.236% (inactive).
Still for that read-out and setting: then `O=C(O)[C@@H](O)[C@H](O)[C@H](O)[C@@H](O)C(=O)O`, with -0.0008% [at 42.5 µM] (inactive); and `CCCCCCCCCC/C=C/C#N`, with 1.11% (inactive).
On the same count and under the same terms, then `Cc1c(C(=O)NCCO)[n+](=O)c2ccccc2n1[O-]`, with -0.0807% [at 42.5 µM] (inactive); and `OCC(CBr)(CBr)CBr`, with -0.659% (inactive); and `COC(=O)c1ccc2cc(C(=O)OC)ccc2c1`, with 0.0867% [at 19 µM] (inactive).
For `CCCCC1CCC(=O)O1` (stereo unspecified), the “activity change, negative = cytotoxicity” value was 0.489% (inactive).
For the compound `CCOC(=O)C(Br)c1ccccc1` (stereo unspecified), the “activity change, negative = cytotoxicity” value was -0.439% (inactive).

A short description of a further test: qHTS assay to identify small molecule antagonists of the retinoic acid receptor (RAR) signaling pathway (AID 1159552; also: nearly all actives have a fitted effect of over 50% in size). As to conditions: C3RL4 RARE luciferase reporter, retinol-stimulated, 6 h; series mostly up to 92.4 µM; activity, negative = inhibition: at the top concentration. The method, boiled down: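 Using a RARE-driven luciferase construct in C3RL4 cells, retinol at 1 uM final provided the agonist stimulus while compounds were co-applied. After 6 hours at 37 C, luminescence was recorded to flag inhibitors of retinol signaling.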
In the case of `C=CCCC=C`, the “activity, negative = inhibition” value is -29.7% (inactive).
The same measure, in the same setting: then `CCc1nnc(NS(=O)(=O)c2ccc(N)cc2)s1`, with 8.11% [at 42.5 µM] (inactive); and `CCOC(=O)c1ccccc1O`, with 12.5% [at 42.5 µM] (inactive).
With `O=C1CCCCC1C1CCCCC1` (stereo unspecified), the “activity, negative = inhibition” value was 1.99% (inactive).
The same measure, in the same setting: then `C[C@@H](N)C(=O)O`, with 84.5% [at 42.5 µM] (inactive).
The same measure, in the same setting: then `CC1(C)C(=O)N(Cl)C(=O)N1Br`, with -7.6% (inactive); and `CCC1(C)NC(=O)NC1=O` (stereo unspecified), with -2.3% (inactive); and `C1CCOC1`, with -1.11% (inactive).
Same read-out and setting: then `CN1CCN(N)CC1`, with -6.15% [at 42.5 µM] (inactive); and `Cc1cc2nc(N)sc2cc1C`, with 178% (inactive); and `CN(C)CCOc1ccccc1Cc1ccccc1`, with -8.28% [at 42.5 µM] (inactive).
Consider `Cc1ccc(C)c(N)c1`, for which the “activity, negative = inhibition” value was -0.653% (inactive).
Take `Cc1onc(-c2ccccc2)c1C(=O)Cl`: the “activity, negative = inhibition” value is 3.46% [at 42.5 µM] (inactive).
Consider `CC(C)S`, for which the “activity, negative = inhibition” value is 13.6% (inactive).
Regarding `COC(=O)c1ccc2cc(C(=O)OC)ccc2c1`, the activity, negative = inhibition was -32% [at 19 µM] (inactive).

The nature of the next test: qHTS assay to identify small molecule agonists of the retinoic acid receptor (RAR) signaling pathway (AID 1159553). Also: potency is read from the fitted curve at half-maximal effect. Conditions: C3RL4 RARE luciferase reporter, agonist, 6 h; series mostly up to 73.3 µM; activation: at the top concentration. The essentials:
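C3RL4 cells carrying a RARE luciferase reporter were plated overnight at 37 C, then exposed to compounds in DMSO for 6 hr at 37 C and 5% CO2. Luminescence was read 30 min after luciferase reagent addition at room temperature.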
Take `CC1=C(O)C(=O)OC1C` (stereo unspecified): the “activation” value was -0.126% (inactive).
Take `NS(=O)(=O)c1cc(-c2nn[nH]n2)c(NCc2cccs2)cc1Cl`: the “activation” value is 0.1% (inactive).
On the same count and under the same terms, then `CCc1nnc(NS(=O)(=O)c2ccc(N)cc2)s1`, with -0.311% (inactive).
The same measure, in the same setting: for `O=CCCc1ccccc1` the value was 1.46% (inactive).
The same measure, in the same setting: then `CCOC(=O)c1ccccc1O`, with 0.909% (inactive).
Turning to `CCOc1ccc2nc(N)sc2c1`, the Potency was 3.83 µM (active).
`FC(F)(F)C(F)(F)C(F)(F)C(F)(F)C(F)(F)C(F)(F)C(F)(F)C(F)(F)Br`: the “activation” value is -4.67% (inactive).
For `CCN1CC(CCN2CCOCC2)C(c2ccccc2)(c2ccccc2)C1=O` (stereo unspecified), the “activation” value was 3.61% (inactive).
Take `O=C1CCCCC1C1CCCCC1` (stereo unspecified): the “activation” value was 2.53% (inactive).
With `CCCCC(=O)O[C@]1(C(=O)CO)[C@H](C)C[C@H]2[C@@H]3CCC4=CC(=O)C=C[C@]4(C)[C@@]3(F)[C@@H](O)C[C@@]21C`, the “activation” value was -8.26% (inactive).
Still for that read-out and setting: then `CC(=O)OC(C)OC(C)=O`, with -1.13% [at 94.8 µM] (inactive); and `CS(=O)(=O)c1ccc([C@@H](O)[C@@H](CF)NC(=O)C(Cl)Cl)cc1`, with 1.69% (inactive); and `CC1(C)C(=O)N(Cl)C(=O)N1Br`, with -2.01% (inactive).
Same read-out and setting: then `CC(C)Nc1nc(N)nc(Cl)n1`, with 1.62% (inactive); and `CCC1(C)NC(=O)NC1=O` (stereo unspecified), with -1.23% (inactive); and `N#Cc1ccc(C(c2ccc(C#N)cc2)n2cncn2)cc1`, with 2.4% (inactive).
As to `C1CCOC1`, the “activation” value is -0.176% [at 94.8 µM] (inactive).
Same read-out and setting: then `CN1CCN(N)CC1`, with 0.359% (inactive).
As to `Cc1cc2nc(N)sc2cc1C`, the Potency was 1.38 µM (active).
Take `CN(C)CCOc1ccccc1Cc1ccccc1`: the “activation” value is -4.77% (inactive).
Still for that read-out and setting: then `Cc1ccc(C)c(N)c1`, with -0.239% (inactive); and `COc1cc(N)c(Cl)cc1C(=O)NC1CCN(Cc2ccccc2)CC1`, with -4.34% (inactive); and `Cc1onc(-c2ccccc2)c1C(=O)Cl`, with 0.0916% (inactive).
On the same count and under the same terms, then `CC(C)S`, with 0.185% [at 94.8 µM] (inactive); and `CCCCCCCCCC/C=C/C#N`, with 9.91% (inactive); and `OCC(CBr)(CBr)CBr`, with 12.6% (inactive).
On the same count and under the same terms, then `CCCCC1CCC(=O)O1` (stereo unspecified), with 0.0625% (inactive).
As for `CCOC(=O)C(Br)c1ccccc1` (stereo unspecified), the “activation” value is -1.24% (inactive).
